Compounds without any hit were thinned out: in the full panel of roughly 83,000, 20% have a hit.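 Percent growth is the endpoint: 0 to 100 indicates growth inhibition (40 means 60% inhibition), 0 means no net growth, and negative values indicate cell death.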 Active and inactive are the calls of the source. How the source made its calls: active means growth percent below 10; inactive means the rest.
Legend:
Assay in all cases: NCI-60 one-dose screen, 48 h (100 = growth as untreated, 0 = no growth, -100 = all killed)
Conditions in all cases: 10 µM unless noted
SR leukemia = system: SR leukemia
RPMI-8226 leukemia = system: RPMI-8226 leukemia
OVCAR-8 ovarian = system: OVCAR-8 ovarian
OVCAR-5 ovarian = system: OVCAR-5 ovarian
OVCAR-4 ovarian = system: OVCAR-4 ovarian
SK-OV-3 ovarian = system: SK-OV-3 ovarian
IGROV1 ovarian = system: IGROV1 ovarian
OVCAR-3 ovarian = system: OVCAR-3 ovarian
HS 578T breast = system: HS 578T breast
NCI/ADR-RES ovarian = system: NCI/ADR-RES ovarian
T-47D breast = system: T-47D breast
BT-549 breast = system: BT-549 breast
MDA-MB-435 melanoma = system: MDA-MB-435 melanoma
SW-620 colon = system: SW-620 colon
MCF7 breast = system: MCF7 breast
HCT-116 colon = system: HCT-116 colon
HCC-2998 colon = system: HCC-2998 colon
KM12 colon = system: KM12 colon

Measured: growth

O=C1NC(=C(Cl)Cl)/C(=N/S(=O)(=O)NCCc2c[nH]c3ccccc23)N1
active: OVCAR-3 ovarian -25.8% | BT-549 breast 9.16% | KM12 colon -4.6%
inactive: SR leukemia 53.3% | RPMI-8226 leukemia 14.8% | OVCAR-8 ovarian 92.9% | OVCAR-5 ovarian 48.3% | OVCAR-4 ovarian 58.6% | SK-OV-3 ovarian 62.2% | IGROV1 ovarian 98.7% | HS 578T breast 27.3% | NCI/ADR-RES ovarian 67.9% | T-47D breast 47.1% | MDA-MB-435 melanoma 25.1% | SW-620 colon 54.3% | MCF7 breast 14.2% | HCT-116 colon 34.9% | HCC-2998 colon 98.3%

CCOC(=O)c1ccc2c(c1)c1c(C)c3ccncc3c(C)c1n2C
active: RPMI-8226 leukemia -1.7% | OVCAR-8 ovarian 3.64% | OVCAR-5 ovarian -11% | OVCAR-4 ovarian -12.8% | SK-OV-3 ovarian 0.282% | IGROV1 ovarian -25.5% | OVCAR-3 ovarian -20.4% | HS 578T breast -4.98% | NCI/ADR-RES ovarian -12.5% | T-47D breast -3.13% | MDA-MB-435 melanoma 3.03% | SW-620 colon 0.329% | MCF7 breast 1.8% | HCT-116 colon 0.263% | HCC-2998 colon 4.25% | KM12 colon 0.78%
inactive: SR leukemia 26.8% | BT-549 breast 21.1%

CC(C)C[C@@H](C(=O)N[C@H](C(=O)OC1CCCC1)c1ccccc1)[C@H](O)C(=O)NO
inactive: SR leukemia 51.1% | RPMI-8226 leukemia 29% | OVCAR-8 ovarian 52.7% | OVCAR-5 ovarian 59.8% | OVCAR-4 ovarian 53% | SK-OV-3 ovarian 67.5% | IGROV1 ovarian 73.4% | OVCAR-3 ovarian 43.4% | HS 578T breast 74.6% | NCI/ADR-RES ovarian 101% | T-47D breast 36.7% | BT-549 breast 69.7% | MDA-MB-435 melanoma 49.4% | SW-620 colon 49.8% | MCF7 breast 43.3% | HCT-116 colon 56.7% | HCC-2998 colon 94.4% | KM12 colon 65.7%

COc1ccc(-c2cc(C(=O)N3N=C(c4ccc(N)cc4)CC3c3ccccc3)c3ccccc3n2)cc1 (stereo not drawn)
active: MDA-MB-435 melanoma -20%
inactive: SR leukemia 22.6% | RPMI-8226 leukemia 23.5% | OVCAR-8 ovarian 47.5% | OVCAR-5 ovarian 64.7% | OVCAR-4 ovarian 65% | SK-OV-3 ovarian 34.9% | IGROV1 ovarian 49.5% | OVCAR-3 ovarian 10.7% | HS 578T breast 36.8% | NCI/ADR-RES ovarian 34.4% | T-47D breast 38.2% | BT-549 breast 41.3% | SW-620 colon 23.4% | MCF7 breast 24.1% | HCT-116 colon 17.8% | HCC-2998 colon 59.9% | KM12 colon 25.1%

Cc1c(Cl)cccc1C(=O)Nc1nc2c(s1)CN(C(=O)Nc1cccc(C(F)(F)F)c1)CC2
active: RPMI-8226 leukemia 7.93% | OVCAR-3 ovarian -11.8% | NCI/ADR-RES ovarian -27.2% | MDA-MB-435 melanoma -22%
inactive: SR leukemia 13.5% | OVCAR-8 ovarian 14.8% | OVCAR-5 ovarian 37% | OVCAR-4 ovarian 28.8% | SK-OV-3 ovarian 34.1% | IGROV1 ovarian 22.6% | HS 578T breast 30.4% | T-47D breast 46% | BT-549 breast 33.6% | SW-620 colon 33.4% | MCF7 breast 12.6% | HCT-116 colon 13.3% | HCC-2998 colon 11.7% | KM12 colon 14.5%

COc1cccc(Nc2ccnc3[nH]c4ccc([N+](=O)[O-])cc4c23)c1
inactive: SR leukemia 31.5% | RPMI-8226 leukemia 65.2% | OVCAR-8 ovarian 32.2% | OVCAR-5 ovarian 110% | OVCAR-4 ovarian 27.2% | SK-OV-3 ovarian 47.5% | IGROV1 ovarian 33.1% | OVCAR-3 ovarian 46.9% | HS 578T breast 27.8% | NCI/ADR-RES ovarian 44.4% | T-47D breast 41.8% | BT-549 breast 80.3% | SW-620 colon 56.5% | MCF7 breast 19.7% | HCT-116 colon 24.5% | HCC-2998 colon 84.8% | KM12 colon 27.2%
active: MDA-MB-435 melanoma -24.4%

O=C(CCC(=O)c1nc2ncccc2[nH]1)NN1C(=O)CSC1c1ccc(Cl)cc1 (stereo not drawn)
inactive: SR leukemia 55.9% | RPMI-8226 leukemia 87.1% | OVCAR-8 ovarian 101% | OVCAR-5 ovarian 106% | OVCAR-4 ovarian 94.1% | SK-OV-3 ovarian 100% | IGROV1 ovarian 86.7% | OVCAR-3 ovarian 98.7% | HS 578T breast 101% | NCI/ADR-RES ovarian 100% | T-47D breast 90.7% | BT-549 breast 120% | MDA-MB-435 melanoma 99.7% | SW-620 colon 81.4% | MCF7 breast 87% | HCT-116 colon 86% | HCC-2998 colon 112% | KM12 colon 94.7%

Cc1ncc(C(=O)Nc2ccc(CN3CCN(C)CC3)c(C(F)(F)F)c2)cc1C#Cc1cnc(N)c2ccncc12
inactive: BT-549 breast 22.9%
active: SR leukemia -41% | RPMI-8226 leukemia -43.7% | OVCAR-8 ovarian -35.5% | OVCAR-5 ovarian -13.6% | OVCAR-4 ovarian -16.9% | SK-OV-3 ovarian -34.7% | IGROV1 ovarian -42.5% | OVCAR-3 ovarian -43.6% | HS 578T breast -19% | NCI/ADR-RES ovarian -25.1% | T-47D breast -37.3% | MDA-MB-435 melanoma -94% | SW-620 colon -59.5% | MCF7 breast -72% | HCT-116 colon -87.6% | HCC-2998 colon -89.3% | KM12 colon -70%

COc1ccc(-c2cn(-c3ccc(Cl)cc3)c(SCC(=O)c3ccc([N+](=O)[O-])cc3)n2)cc1
inactive: SR leukemia 90.1% | RPMI-8226 leukemia 97.2% | OVCAR-8 ovarian 51.8% | OVCAR-5 ovarian 90.5% | OVCAR-4 ovarian 38.7% | SK-OV-3 ovarian 85.2% | IGROV1 ovarian 83% | OVCAR-3 ovarian 106% | HS 578T breast 41% | NCI/ADR-RES ovarian 79.5% | T-47D breast 83.4% | BT-549 breast 89.7% | MDA-MB-435 melanoma 79.5% | SW-620 colon 86.1% | MCF7 breast 82.4% | HCT-116 colon 74.6% | HCC-2998 colon 103% | KM12 colon 94.8%

NC(=O)c1c(NC(=O)c2ccc(Cl)cc2)sc2c1CCC(=O)C2
inactive: SR leukemia 13.3% | OVCAR-8 ovarian 61.3% | OVCAR-5 ovarian 86.5% | SK-OV-3 ovarian 93% | IGROV1 ovarian 52.6% | OVCAR-3 ovarian 32.6% | HS 578T breast 64% | NCI/ADR-RES ovarian 87.8% | T-47D breast 35.9% | BT-549 breast 25.1% | MDA-MB-435 melanoma 94.5% | SW-620 colon 12.7% | MCF7 breast 57.8% | HCC-2998 colon 104% | KM12 colon 42.1%
active: RPMI-8226 leukemia -14.3% | OVCAR-4 ovarian 9.18% | HCT-116 colon 8.72%

C=CCn1c(SCC(=O)Nc2ccc(C(=O)/C=C/c3cc(OC)c(OC)c(OC)c3)cc2)nnc1-c1cc(-c2ccc(OC)cc2)nc2ccccc12
inactive: SR leukemia 50.9% | RPMI-8226 leukemia 55.5% | OVCAR-8 ovarian 72.8% | OVCAR-5 ovarian 105% | OVCAR-4 ovarian 90% | SK-OV-3 ovarian 98% | IGROV1 ovarian 98.5% | OVCAR-3 ovarian 93.4% | HS 578T breast 90.4% | NCI/ADR-RES ovarian 96.4% | T-47D breast 84.9% | BT-549 breast 90.1% | MDA-MB-435 melanoma 100% | SW-620 colon 90.8% | MCF7 breast 64.4% | HCT-116 colon 67.8% | HCC-2998 colon 107% | KM12 colon 94%

O=C(O)CCCc1cnc2c3sccc3nc(SCc3c(Cl)cccc3Cl)n12
active: OVCAR-3 ovarian 7.34% | MDA-MB-435 melanoma 6.44%
inactive: SR leukemia 23.9% | RPMI-8226 leukemia 51.6% | OVCAR-8 ovarian 63.7% | OVCAR-5 ovarian 80.5% | OVCAR-4 ovarian 59.7% | SK-OV-3 ovarian 36.5% | IGROV1 ovarian 54.1% | HS 578T breast 39.5% | NCI/ADR-RES ovarian 45.7% | T-47D breast 24.9% | BT-549 breast 44.8% | SW-620 colon 27.3% | MCF7 breast 26.5% | HCT-116 colon 21.7% | HCC-2998 colon 81.1% | KM12 colon 21.7%

O=C(CCCCCCCCC(=O)N/N=C\c1cc(Cl)ccc1O)N/N=C\c1cc(Cl)ccc1O
inactive: SR leukemia 14.1% | RPMI-8226 leukemia 31.9% | OVCAR-8 ovarian 25.9% | OVCAR-5 ovarian 62% | OVCAR-4 ovarian 23% | SK-OV-3 ovarian 41.1% | IGROV1 ovarian 30.2% | OVCAR-3 ovarian 31.4% | HS 578T breast 66.3% | NCI/ADR-RES ovarian 17.4% | T-47D breast 28.2% | BT-549 breast 38.5% | MDA-MB-435 melanoma 38.1% | SW-620 colon 46.5% | MCF7 breast 20% | HCT-116 colon 22.7% | HCC-2998 colon 39% | KM12 colon 24.2%

Cc1nc2ccccc2c(/C=C/c2ccc(C(F)(F)F)cc2)c1C(=O)/C=C/c1ccccc1
active: SR leukemia 8.57% | RPMI-8226 leukemia -17.8% | OVCAR-8 ovarian -13% | OVCAR-5 ovarian -75.7% | OVCAR-4 ovarian -1.62% | IGROV1 ovarian -37.3% | OVCAR-3 ovarian -62.7% | HS 578T breast -0.739% | NCI/ADR-RES ovarian -33.8% | T-47D breast -18.6% | BT-549 breast -0.148% | MDA-MB-435 melanoma -39.2% | SW-620 colon -40.8% | MCF7 breast 4.74% | HCT-116 colon -74.9% | HCC-2998 colon -74.7% | KM12 colon 4.07%
inactive: SK-OV-3 ovarian 48.2%

COc1ccc(/C(C)=C(\c2ccc(OCCN3CCCCCC3)cc2)c2ccc(OC(=O)c3ccccc3)cc2)cc1
inactive: RPMI-8226 leukemia 19.5% | OVCAR-8 ovarian 56.5% | OVCAR-5 ovarian 72.1% | OVCAR-4 ovarian 42.6% | SK-OV-3 ovarian 81.4% | IGROV1 ovarian 46.7% | OVCAR-3 ovarian 64.6% | HS 578T breast 35.9% | NCI/ADR-RES ovarian 60.7% | T-47D breast 43.4% | BT-549 breast 63.6% | MDA-MB-435 melanoma 63% | SW-620 colon 44.8% | MCF7 breast 13.5% | HCT-116 colon 19.4% | HCC-2998 colon 77.5% | KM12 colon 38.4%
active: SR leukemia -8.34%

C=CC(C)(O)CC/C=C(\CO)C(=O)OC1C(C)OC(O[C@](C)(C=C)CC/C=C(\CO)C(=O)O[C@H]2C[C@@]3(C(=O)OC4OC(CO)C(O)C(O)C4OC4OC(C)C(OC5OC(CO)C(O)C5O)C(OC5OC(CO)C(O)C(O)C5O)C4O)C(CC2(C)C)C2=CCC4[C@@]5(C)CC[C@H](OC6OC(COC7OC(C)C(O)C(O)C7OC7OCC(O)C(O)C7O)C(O)C(O)C6NC(C)=O)C(C)(C)C5CC[C@@]4(C)[C@]2(C)C[C@H]3O)C(O)C1O (stereo partly drawn)
inactive: RPMI-8226 leukemia 41.4% | OVCAR-8 ovarian 10.3% | OVCAR-5 ovarian 11.8% | NCI/ADR-RES ovarian 17.5% | BT-549 breast 104%
active: SR leukemia -26.7% | OVCAR-4 ovarian -29.2% | SK-OV-3 ovarian -79.8% | IGROV1 ovarian -49.2% | OVCAR-3 ovarian -94% | HS 578T breast -31.4% | T-47D breast -54% | MDA-MB-435 melanoma -80.5% | SW-620 colon -43.2% | MCF7 breast -50% | HCT-116 colon 6.13% | HCC-2998 colon -90.5% | KM12 colon -86.7%

— PubChem BioAssay (NCI)
